Data published in PubChem BioAssay (NCATS).
Activity calls are given as the source filed them. The call rests on the fitted dose curve; in most records, active means well fitted curve in the direction sought with a large enough effect; inconclusive means small, poorly fitted or top-dose-only effect, or another doubt; inactive means no such curve, though single readings can be large; an effect the other way counts as inactive or inconclusive.

How the values were obtained:
[1] = biological target: Alpha-galactosidase A (Homo sapiens) (UniProt P06280); assay: Counterscreen for Glucocerebrosidase Inhibitors: qHTS Assay for Human alpha-Galactosidase at pH 4.5 (AID 992)
Sequence of Alpha-galactosidase A (Homo sapiens) (P06280 whole entry, looked up): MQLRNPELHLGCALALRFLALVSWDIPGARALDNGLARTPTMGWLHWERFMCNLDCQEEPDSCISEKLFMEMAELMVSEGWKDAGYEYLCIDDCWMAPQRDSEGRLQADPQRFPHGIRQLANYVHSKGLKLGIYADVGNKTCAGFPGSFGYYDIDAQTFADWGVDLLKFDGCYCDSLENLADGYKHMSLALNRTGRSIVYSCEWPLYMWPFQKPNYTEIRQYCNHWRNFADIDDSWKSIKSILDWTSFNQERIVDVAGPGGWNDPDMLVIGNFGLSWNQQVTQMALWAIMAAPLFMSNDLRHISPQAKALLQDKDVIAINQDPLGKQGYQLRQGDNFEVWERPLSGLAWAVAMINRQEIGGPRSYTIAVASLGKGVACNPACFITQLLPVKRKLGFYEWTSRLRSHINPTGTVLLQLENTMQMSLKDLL
Procedure, shortened: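 Fluorogenic 1536-well qHTS at pH 4.5 (citrate, Tween-20): 2 nM enzyme, 80 uM 4-MU-alpha-galactoside, 20 min room temperature, NaOH/glycine stop. Titration 0.7 nM to 77 uM, data normalized to no-enzyme and full-activity controls, Hill-fitted AC50.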

[2] = biological target: alpha-glucosidase (Oryza sativa, rice) (UniProt Q653V4); assay: Counterscreen for Glucocerebrosidase Inhibitors: qHTS Assay for Rice alpha-Glucosidase at pH 5.0 (AID 997)
Procedure, shortened: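 Endpoint fluorogenic assay at pH 5.0: compounds (0.7 nM to 77 uM) titrated against 4 nM rice enzyme and 400 uM 4-MU-alpha-glucoside for 20 min at room temperature; NaOH/glycine stop, read ex 365/em 440 nm, Hill-fitted AC50.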

Structure (SMILES) | outcome [1] | outcome [2]
Fc1ccc([C@@H]2CCNC[C@H]2COc2ccc3c(c2)OCO3)cc1 | inactive | inactive
Cn1ccc2cc3c(cc21)CCN3C(=O)Nc1cccnc1 | inactive | inactive
CCCCc1oc2ccccc2c1C(=O)c1cc(I)c(OCCN(CC)CC)c(I)c1 | inactive | inactive
Cc1cnc(C(=O)NCCc2ccc(S(=O)(=O)NC(=O)NC3CCCCC3)cc2)cn1 | inactive | inactive
CN(C)CCCN1c2ccccc2CCc2ccc(Cl)cc21 | inactive | inactive
Nc1nc2c(ncn2COC(CO)CO)c(=O)[nH]1 | inactive | inactive
CCOC(=O)C(C)(C)Oc1ccc(Cl)cc1 | inactive | inactive
O=C(c1ccc(F)cc1)C1CCN(CCn2c(=O)[nH]c3ccccc3c2=O)CC1 | inactive | inactive
CN(C)C(=O)C(CCN1CCC(O)(c2ccc(Cl)cc2)CC1)(c1ccccc1)c1ccccc1 | inactive | inactive
CN1CCC(=C2c3ccccc3C=Cc3ccccc32)CC1 | inactive | inactive
O=C(CCCN1CCC(O)(c2ccc(Cl)cc2)CC1)c1ccc(F)cc1 | inactive | inactive
CN1C(C(=O)Nc2ccccn2)=C(O)c2ccccc2S1(=O)=O | inactive | inactive
Cn1cnc2c1c(=O)[nH]c(=O)n2C | inactive | inactive
CN1CCN(C2=Nc3cc(Cl)ccc3Nc3ccccc32)CC1 | inactive | inactive
NCCc1cnc[nH]1 | inactive | inactive
COc1nc(C)nc(Cl)c1NC1=NCCN1 | inactive | inactive
O=C1N(c2ccccc2)c2ccccc2C1(Cc1ccncc1)Cc1ccncc1 | inactive | inactive
O=C(c1ccc(OCCN2CCCCC2)cc1)c1c(-c2ccc(O)cc2)sc2cc(O)ccc12 | inactive | inactive
O=C(Nc1ccc([N+](=O)[O-])cc1Cl)c1cc(Cl)ccc1O | inactive | inactive
Clc1ccccc1C(c1ccccc1)(c1ccccc1)n1ccnc1 | inactive | inactive
C[C@](N)(Cc1ccc(O)c(O)c1)C(=O)O | inactive | inactive
CS(=O)(=O)Nc1ccc([N+](=O)[O-])cc1Oc1ccccc1 | inactive | inactive
Cc1cc(C(C)(C)C)c(O)c(C)c1CC1=NCCN1 | inactive | inactive
CN(C)CCOC(c1ccccc1)c1ccccc1 | inactive | inactive
CN1CCN(CCCN2c3ccccc3Sc3ccc(Cl)cc32)CC1 | inactive | inactive
